In the library only some 2.9% were active in any assay of this set; here they are far more common.
EBNA-1 inh – blocks EBNA-1 binding to DNA; EBNA-1 DNA binding, fluorescence polarization; inhibition, % at 14.8 µM; actives 0.34% (n = 300,000); in the data active means inhibition above about 28%
PAFAH1B3 FP inh – blocks human PAF acetylhydrolase 1B catalytic subunit 3; recombinant PAFAH1B3, FP-rhodamine probe, fluorescence polarization; inhibition, % at 3.39 µM; actives 0.28% (n = 340,000); AID 492972;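 active means inhibition above the screen-wide average of all tested compounds plus 3 SD, cut at about 25% in these data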;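 further: 0% = enzyme with DMSO only and 100% = wells lacking PAFAH1B3 protein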
ZTA counter – ZTA (EBV) inhibition in EBNA-1 counter-screen; P03206; ZTA-DNA binding, fluorescence polarization; inhibition, % at 11 µM; actives 0.15% (n = 320,000); AID 2234; in the data active means inhibition above about 33%
Target sequence (P03206 whole entry, looked up): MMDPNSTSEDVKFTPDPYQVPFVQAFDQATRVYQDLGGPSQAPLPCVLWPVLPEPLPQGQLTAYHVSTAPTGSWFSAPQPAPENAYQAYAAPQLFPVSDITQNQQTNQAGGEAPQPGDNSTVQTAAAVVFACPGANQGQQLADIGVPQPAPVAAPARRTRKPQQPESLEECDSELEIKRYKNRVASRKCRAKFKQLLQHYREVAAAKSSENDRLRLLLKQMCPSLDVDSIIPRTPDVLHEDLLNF
PAFAH2 FP inh – inhibitors of human PAFAH2; Q99487; recombinant PAFAH2, FP-rhodamine activity probe, fluorescence polarization; inhibition, % at 3.39 µM; actives 0.99% (n = 340,000); AID 492956;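 active means inhibition above the mean over all tested compounds plus 3 SD, cut at about 30% in these data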;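 further: inhibitors block probe labeling of enzyme so polarization drops; 0% = enzyme with DMSO and 100% = wells lacking PAFAH2 protein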
PAFAH1B2 FP inh – inhibitors of human PAFAH1B2; recombinant PAFAH1B2, FP-rhodamine activity probe, fluorescence polarization; actives 1.2% (n = 340,000); inhibition, % at 3.39 µM; P68402;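 active means inhibition above the mean of all tested compounds plus 3 SD, cut at about 24% in these data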;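 further: 0% = enzyme with DMSO and 100% = wells lacking PAFAH1B2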
rCAG RNA binder – binds r(CAG) RNA repeats; inhibition, % at 3 µM; r(CAG) RNA repeat, TO-PRO-1 dye displacement fluorescence; actives 1.3% (n = 370,000);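 active means inhibition above the plate cutoff, the mean of all test compounds on that plate plus 3 SD, cut at about 35% in these data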;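 further: 0% = DMSO alone and 100% = 100 µM mitoxantrone as full dye displacement; higher means more dye released from RNA so lower well fluorescence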
An asterisk follows results filed as active; / = no result shown; ! = a repeat was not active.

SMILES	EBNA-1 inh	PAFAH1B3 FP inh	ZTA counter	PAFAH2 FP inh	PAFAH1B2 FP inh	rCAG RNA binder
CCN(Cc1ccncc1)Cc1cn(C)nc1-c1ccc(Oc2ccccc2)cc1	-10	5	-6	0	4	-7
CCC(C)c1c(O)nc(SCC(=O)N2CCCCCC2)[nH]c1=O (stereo unspecified)	11	3	0	-2	-2	0
Cc1cc(Nc2ccc(Cl)cc2)n2ncnc2n1	/	8	/	-2	1	-2
COc1ccc(C2=Nc3cccc4cccc(c34)N2)cc1	3	16	-17	2	14	3
Cc1ccc(C2(c3noc(CN4CCC(C(=O)N5CCOCC5)CC4)n3)CCCC2)cc1	-2	3	5	-2	27*	-3
Cc1ccc(C(=O)NCC2(c3ccccc3)CCCC2)cc1	-6	5	15	4	92*	1
COc1ccccc1NC(=O)Nc1nnc([C@H]2C[C@H](O)[C@@H](CO)O2)s1	/	/	/	/	/	2
CC(C)(C)c1ccc(C(=O)NCCC(=O)NNC(=O)COc2ccccc2F)cc1	/	4	/	-8	25*	1
O=C(NCCS(=O)(=O)c1ccc(Br)cc1)c1ccc(Cl)cc1	-3	-2	-15	5	28*	-3
CCN(c1ccccc1)S(=O)(=O)c1ccc(Cl)c(NC(=O)COC(=O)c2cc(O)c3ccccc3c2O)c1	7	/	1	/	/	/
Cc1cccc(OCC(=O)NCC(=O)N/N=C/c2cc(Br)cc(Br)c2O)c1	-14	8	-1	13	34*	27
O=C(CN(c1ccccc1)S(=O)(=O)c1ccccc1)N/N=C/c1ccc(OC2CSC2)cc1	55*	/	4	/	/	/
CC(C)=C1CCC(C)CC1=NNC(N)=S (stereo unspecified)	/	7	/	5	27*	-1
S=C(Nc1ccc(Cl)c(Cl)c1)NC1CCCCC1	-1	1	-12	-15	1	/
COC(=O)[C@]12C[C@H](CC(=O)N3CCCCC3)C(=O)N(Cc3ccc(Cl)cc3Cl)C1=C[C@H](COCc1ccccc1)O[C@@H]2C	/	/	/	/	/	7
COCC(=O)N(C)[C@H]1C[C@H]2c3[nH]c4c(-c5ccccc5)cccc4c3CCN2C(=O)[C@H]1[C@H](C)O	/	/	/	/	/	1
COC1=C[C@H](C(=O)NCc2ccc(Br)cc2)[C@H](C)[C@@H](c2ccccc2)CC1=O	/	/	/	/	/	6
CC(=O)Oc1ccc(C(=O)Cc2ccc3ccccc3n2)c(O)c1C	14	13	9	8	0	2
CC(=O)Nc1ccc(-c2ccnc3c2CC(C)(C(=O)Nc2ccc(C(C)C)cc2)O3)cc1 (stereo unspecified)	/	/	/	/	/	7
C/C(=N\OCc1nc2ccccc2c(=O)n1/N=C/c1cc([N+](=O)[O-])ccc1O)c1ccccc1	-1	18	6	25	0	62*
Cc1cc(NCCc2ccc(Cl)cc2)n2ncnc2n1	0	-3	15	-3	24*	-3
CCCCNC(=O)C1CCCN1C(=O)Nc1cc(Cl)cc(Cl)c1 (stereo unspecified)	/	/	/	/	/	3
N#CC1(C#N)COC23CCCCC2C1(C#N)C(=N)O3 (stereo unspecified)	-12	18	-1	35*	18	-8
COc1ccc(NC(=O)COC(=O)c2ccc(OCc3c(C)noc3C)cc2)cc1OC	0	0	-20	28	0	-4
CCOc1ccc(N(CC(=O)NCCc2ccc(Cl)cc2)S(=O)(=O)c2c(C)[nH]c(=O)[nH]c2=O)cc1	7	11	8	7	28*	14
SMILES	EBNA-1 inh	PAFAH1B3 FP inh	ZTA counter	PAFAH2 FP inh	PAFAH1B2 FP inh	rCAG RNA binder
O=C(CSc1ccccc1)N/N=C/c1ccccc1O	-1	4	6	14	27*	1
O=C(Cc1ccccc1)NN=C1CCCC1	/	6	/	-2	5	1
CC1CC(C)CN(C(=O)Cc2c(C(=O)O)[nH]c3ccc(Cl)cc23)C1 (stereo unspecified)	-7	1	-6	4	81*	19
Cc1nc2nc[nH]n2c(=O)c1NC(=O)CC12CC3CC(CC(C3)C1)C2	-3	8	3	36*!	25*	2
O=C(O)CCN1C(=O)/C(=C\c2cccc(OCc3ccccc3)c2)SC1=S	0	7	-4	-2	27*	7
O=C1NC[C@H](CCCCN2C[C@H](Cc3ccc(O)cc3)N(CCc3ccc(O)cc3)C(=O)C2=O)N(CC2CCCCC2)C1=O	/	/	/	/	/	5
